# Source: the antibiotic and cytotoxicity screens of Wong et al. (2023)
# In all, about 39,000 compounds went through this assay and about 1,500 (3.8%) were called active. Many of the other results were omitted from the sample, so actives are more common in it than they were.
# System: HSkMC (human skeletal muscle cells)
# Experiment: cytotoxicity call (relative viability < 0.9)
# Conditions: 10 µM
row,SMILES,cytotoxicity call
1,C[C@@H]1CN([C@@H](C)CO)C(=O)c2cccc(NC(=O)CCCCCC(=O)Nc3ccccc3N)c2O[C@@H]1CN(C)Cc1ccccc1,inactive
2,C=CCOC(=O)[C@H]1[C@@H]2C(=O)O[C@@H](c3ccccc3)[C@@H](c3ccccc3)N2[C@@H](c2ccc(OCCOC(=O)[C@@H]3C[C@@H]4C(=O)N[C@@H](CCCC[N+](C)(C)C)C(=O)N4[C@@H]3c3cccc(OCCO)c3)cc2)[C@]12C(=O)Nc1ccc(I)cc12,inactive
3,COCC(=O)N1C[C@@H](C)[C@H](OC)CN(C)C(=O)c2ccc(NC(=O)Nc3cccc(F)c3)cc2OC[C@@H]1C,inactive
4,Cc1ccc(S(=O)(=O)Nc2cccc3c2O[C@@H](CN(C)S(=O)(=O)c2cccs2)[C@H](C)CN([C@@H](C)CO)C3=O)cc1,inactive
5,C[C@@H]1CN([C@H](C)CO)C(=O)Cc2cc(NC(=O)CCN3CCOCC3)ccc2O[C@@H]1CN(C)C(=O)Nc1ccccc1,inactive
6,C[C@H](CO)N1C[C@H](C)[C@@H](CN(C)S(=O)(=O)c2cccs2)Oc2c(NS(=O)(=O)c3cn(C)cn3)cccc2C1=O,inactive
7,COCC#Cc1cnc2c(c1)C(=O)N([C@@H](C)CO)C[C@H](C)[C@H](CN(C)C(=O)Nc1ccccc1OC)O2,inactive
8,C[C@@H]1CCCCO[C@@H](CN(C)C(=O)Nc2cccc3ccccc23)[C@H](C)CN([C@H](C)CO)C(=O)c2cc(NS(=O)(=O)c3cn(C)cn3)ccc2O1,inactive
9,C[C@@H]1CN([C@H](C)CO)C(=O)c2cc(NC(=O)Cn3cnnn3)ccc2O[C@H]1CN(C)CC1CCCCC1,inactive
10,C[C@H]1CN([C@@H](C)CO)C(=O)c2cccc(NC(=O)NC3CCCCC3)c2O[C@H]1CN(C)C(=O)Nc1ccc(C(F)(F)F)cc1,active
11,C[C@@H]1CN([C@H](C)CO)C(=O)c2cccc(NC(=O)c3ccc(-c4nccs4)cc3)c2O[C@@H]1CN(C)C(=O)Nc1ccc(C(F)(F)F)cc1,active
12,COc1ccc(NC(=O)N2CCCCN3[C@H](CN(C)C(C)=O)[C@H](c4ccc(C#Cc5ccccc5)cc4)[C@@H]3C2)cc1,active
13,CCOC(=O)c1c(CN2CCN(CCOCCO)CC2)n(-c2ccccc2)c2cc(Br)c(O)cc12,inactive
14,COc1ccc(S(=O)(=O)N2C[C@@H](O)COC[C@@H]3O[C@@H](CC(=O)NCCCN4CCOCC4)CC[C@H]32)cc1,inactive
15,Cc1noc(C)c1S(=O)(=O)N(C)C[C@H]1OCc2cnnn2CCCC(=O)N([C@H](C)CO)C[C@H]1C,inactive
16,C[C@@H]1CN([C@@H](C)CO)C(=O)Cc2cc(NS(C)(=O)=O)ccc2O[C@H]1CN(C)S(=O)(=O)c1cccs1,inactive
17,CCN(CC)CCCCNc1ncc2cc(-c3cc(OC)cc(OC)c3)c(NC(=O)NC(C)(C)C)nc2n1,active
18,C[C@@H]1CN([C@H](C)CO)C(=O)c2cccc(NC(=O)Nc3ccc(F)cc3)c2O[C@@H]1CN(C)CC1CCCCC1,inactive
19,COCC(=O)N1C[C@]2(C1)CN([C@H](CO)c1c2c2ccc(cc2n1C)OC)C(=O)CN1CCOCC1,inactive
20,C[C@@H]1CCCCO[C@H](CN(C)C(=O)Nc2ccc3c(c2)OCO3)[C@H](C)CN([C@H](C)CO)C(=O)c2cc(NC(=O)c3ccncc3)ccc2O1,inactive

row,SMILES,cytotoxicity call
1,C[C@@H]1CCCCO[C@@H](CN(C)C(=O)Nc2cccc3ccccc23)[C@@H](C)CN([C@H](C)CO)C(=O)c2cc(NS(=O)(=O)c3ccc(F)cc3)ccc2O1,inactive
2,C[C@@H]1CN([C@H](C)CO)C(=O)c2cc(NC(=O)Cc3cn(C)c4ccccc34)ccc2O[C@H]1CN(C)Cc1ccc(Cl)c(Cl)c1,active
3,C[C@@H]1CN([C@@H](C)CO)C(=O)c2cc(NC(=O)Nc3ccc(C(F)(F)F)cc3)ccc2O[C@@H]1CN(C)Cc1ccc(C(=O)Nc2ccccc2N)cc1,inactive
4,C[C@H]1CN([C@@H](C)CO)S(=O)(=O)c2ccc(C#Cc3ccncc3)cc2O[C@H]1CN(C)C(=O)Nc1ccc2c(c1)OCO2,inactive
5,COc1ccc(C#Cc2ccc([C@H]3[C@H](CO)N4CCCCN(S(=O)(=O)c5cn(C)cn5)C[C@@H]34)cc2)cc1,inactive
6,COc1ccc(CN(C)C[C@@H]2OCCCC[C@H](C)Oc3ccc(NS(=O)(=O)c4ccc(Cl)cc4)cc3C(=O)N([C@H](C)CO)C[C@H]2C)cc1,inactive
7,C[C@H]1CN([C@@H](C)CO)C(=O)c2cccc(NC(=O)Nc3ccc(C(F)(F)F)cc3)c2O[C@@H]1CN(C)Cc1ccncc1,inactive
8,C[C@@H]1CN([C@H](C)CO[Si](C)(C)C(C)(C)C)C(=O)c2cc(NC(=O)C3CCCCC3)ccc2O[C@H]1CN(C)C(=O)c1ccc(Cl)cc1,inactive
9,Cc1ccc(S(=O)(=O)Nc2cccc3c2O[C@@H](CN(C)S(=O)(=O)c2cccs2)[C@@H](C)CN([C@H](C)CO)C3=O)cc1,inactive
10,COc1ccccc1C#Cc1ccc2c(c1)O[C@H](CN(C)Cc1cncnc1)[C@H](C)CN([C@@H](C)CO)S2(=O)=O,inactive
11,C[C@@H]1CN([C@H](C)CO)C(=O)c2cc(NC(=O)Cc3cn(C)c4ccccc34)ccc2O[C@H]1CN(C)C(=O)Nc1cccc2ccccc12,active
12,COCC(=O)N1C[C@@H](C)[C@H](OC)CN(C)C(=O)c2ccc(NC(=O)c3ccc(F)cc3)cc2OC[C@@H]1C,inactive
13,C[C@H](CO)N1C[C@H](C)[C@@H](CN(C)C(=O)Nc2cccc3ccccc23)OCCCC[C@H](C)Oc2ccc(NC(=O)Nc3cccc4ccccc34)cc2C1=O,inactive
14,C[C@H]1CN([C@@H](C)CO)C(=O)c2cc(NC(=O)Nc3ccccc3)ccc2O[C@@H]1CN(C)Cc1ccc(C(F)(F)F)cc1,inactive
15,CS(=O)(=O)CCNCc1ccc(-c2ccc3ncnc(Nc4ccc(OCc5cccc(F)c5)c(Cl)c4)c3c2)o1 [listing 2 of 2 here],active
16,COC(=O)CCC(C)C1CCC2C3C(O)CC4CC(O)CCC4(C)C3CC(O)C12C (stereo not given),inactive
17,Cc1noc(C)c1NC(=O)Nc1ccc2c(c1)C(=O)N([C@H](C)CO)C[C@@H](C)[C@H](CN(C)Cc1ccc(-c3ccccc3)cc1)O2,inactive
18,CCCCc1c(C)nc2ccc(Br)cc2c1SC(N)N,inactive
19,C[C@H]1CCCCO[C@@H](CN(C)CC2CCCCC2)[C@@H](C)CN([C@@H](C)CO)C(=O)c2cc(NC(=O)Nc3ccc4c(c3)OCO4)ccc2O1,active
20,CS(=O)(=O)CCNCc1ccc(-c2ccc3ncnc(Nc4ccc(OCc5cccc(F)c5)c(Cl)c4)c3c2)o1 [listing 1 of 2 here],active
